From PubChem BioAssay AID651871 (Sanford-Burnham Center for Chemical Genomics, 2012) come the findings set out here.

Values joined by “and” are separate entries in the source; they are usually repeats but may differ in a detail not shown here. Equal entries are not always repeated.

The test system of this assay is HL-1. In words: protection of cardiomyocytes from stress damage, SAR follow-up, cell-based, panel, H9c2 and HL-1, ATP luminescence, set 2 (AID 651871).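 Note: cells exposed to stressor for 2 h before ATP readout; reference of the scale not given here.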 As to conditions: H9c2/HL-1 cardiomyocytes, 2-deoxyglucose stress, with 2-deoxyglucose; run 1, at 79 µM (top of the series).
Consider `COc1ccc2nc(-c3cc(OC)c(OC)c(OC)c3)cc(C(=O)NCC(=O)Nc3ccc(C(C)=O)cc3)c2c1`, for which the activity (protection/inhibition) is 115%.
To `COc1ccc2c(c1OC)C(=O)N1c3ccccc3C(=O)N(Cc3cccc(Cl)c3Cl)C21` (stereo not drawn) belongs 41.2% and 40.9% and -9.68%; to `CCOC(=O)c1cccc(NC(=O)CNC(=O)c2cc(-c3cc(OC)c(OC)c(OC)c3)nc3ccccc23)c1`, 101%.
